Test [1] concerns the target human CYP2D6, CYP2D6 (gene 1565) (UniProt P10635). Nature of the test: NVS_ADME_hCYP2D6: NovaScreen (NVS) CYP450-related Enzyme Activity (ADME) Assay for human CYP2D6 (AID 2283107). In short, it runs like this: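 Biochemical fluorescence assay, insect-cell-derived enzyme. Read at 1 h; inhibition taken from loss of signal against acetonitrile. Screened at 10 uM in duplicate, with concentration series for actives.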

In test [2] the target is Cytochrome P450 2C19 (Homo sapiens) (UniProt P33261). Nature of the test: NVS_ADME_hCYP2C19: NovaScreen (NVS) CYP450-related Enzyme Activity (ADME) Assay for human CYP2C19 (AID 2283113).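 On AC50: potency for inhibition seen as loss of fluorescent signal.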 In short, it runs like this: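 Biochemical CYP2C19 inhibition screen: insect-cell recombinant protein plus fluorescent substrate, 1 h, fluorescence intensity. Acetonitrile defined baseline activity. Single 10 uM concentration in duplicate, with concentration-response follow-up for actives.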

For test [3], the target named is human AKT serine/threonine Kinase 1 (AKT1), AKT1 (gene 207) (UniProt P31749). Nature of the test: NVS_ENZ_hAKT1: NovaScreen (NVS) Enzymatic Assay for human AKT serine/threonine Kinase 1 (AKT1) (AID 2283138). The method in brief:
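Fluorescence and mobility-shift readout of kinase activity, taken 1 h post-dosing in a cell-free format with recombinant protein. Primary screen at 25 uM in duplicate; hits (e.g. 30% inhibition) retested in concentration series topping at 50 uM.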

The target in test [4] is human CYP1A1, CYP1A1 (gene 1543) (UniProt P04798). Nature of the test: NVS_ADME_hCYP1A1: NovaScreen (NVS) CYP450-related Enzyme Activity (ADME) Assay for human CYP1A1 (AID 2283100). In short, it runs like this:
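Inhibition of recombinant CYP1A1 turnover was assessed fluorometrically in a biochemical format 1 h after compound exposure. Testing began at 10 uM in duplicate and progressed to concentration series reaching 20 uM, with on-plate positive and negative controls.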

Test [5] addresses human CYP2C9, CYP2C9 (gene 1559) (UniProt P11712). The experiment in a line: NVS_ADME_hCYP2C9: NovaScreen (NVS) CYP450-related Enzyme Activity (ADME) Assay for human CYP2C9 (AID 2283108). The method in brief:
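Recombinant human CYP2C9 expressed in SF9 cells, fluorogenic substrate, fluorescence read 0.75 h after dosing. Chemicals first run in duplicate at 10 uM, with actives followed in concentration series; loss of signal versus acetonitrile baseline.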

In test [6] the target is rat CYP2C13, Cyp2c13 (gene 171521) (UniProt P20814). The experiment in a line: NVS_ADME_rCYP2C13: NovaScreen (NVS) CYP450-related Enzyme Activity (ADME) Assay for rat CYP2C13 (AID 2283121). In short, it runs like this:
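Inhibition is read as decreased fluorescent product formation, referenced to acetonitrile vehicle. Cell-free recombinant rat Cyp2c13 reaction ran 0.75 hour; compounds first at 10 uM in duplicate, then concentration series for actives.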

For test [7], the target named is human Acid Phosphatase 1 (ACP1), ACP1 (gene 52) (UniProt P24666). Nature of the test: NVS_ENZ_hACP1: NovaScreen (NVS) Enzymatic Assay for human Acid Phosphatase 1 (ACP1) (AID 2283136). In short, it runs like this: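 Cell-free fluorescence read-out of phosphatase activity, substrate and product separated by mobility shift, taken 1.5 h after compound addition; protein produced in Sf9. Single 25 uM duplicate screen, followed by concentration series for actives, scored as signal loss relative to DMSO.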

Another test deals with Caspase-3 (Homo sapiens) (UniProt P42574). The experiment in a line: NVS_ENZ_hCASP3: NovaScreen (NVS) Enzymatic Assay for human Caspase 3 (CASP3) (AID 2283139). In short, it runs like this:
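Single-concentration screening at 25 uM in duplicate, with concentration-response follow-up to a 50 uM maximum for chemicals passing the threshold. Caspase-3 (human, E. coli-expressed) activity was read as substrate fluorescence after 1 h, with loss of signal relative to DMSO.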

The target of test [8] is human Beta-secretase (BACE), BACE1 (gene 23621) (UniProt P56817). Nature of the test: NVS_ENZ_hBACE: NovaScreen (NVS) Enzymatic Assay for human Beta-secretase (BACE) (AID 2283140).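 Further: hits are inhibitors that reduce fluorescent substrate signal versus DMSO.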 The method in brief:
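SF9-expressed enzyme, cell-free; fluorescent substrate readout after 1 h. Screened at 25 uM single concentration, duplicate; hits retested in concentration series. Activity relative to DMSO baseline, loss-of-signal.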

Test [9] deals with human AKT serine/threonine Kinase 2 (AKT2), AKT2 (gene 208) (UniProt P31751). The experiment in a line: NVS_ENZ_hAKT2: NovaScreen (NVS) Enzymatic Assay for human AKT serine/threonine Kinase 2 (AKT2) (AID 2283141). In short, it runs like this: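 Cell-free fluorescence/electrophoretic mobility shift readout of recombinant human AKT2 activity, 1 h after chemical dosing. Duplicate primary screen at 25 uM, then singleton concentration-response up to 50 uM; loss of signal versus DMSO baseline.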

Test [10] concerns the target human Caspase 4 (CASP4), CASP4 (gene 837) (UniProt P49662). Nature of the test: NVS_ENZ_hCASP4: NovaScreen (NVS) Enzymatic Assay for human Caspase 4 (CASP4) (AID 2283143). In short, it runs like this:
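Compounds were first tested in duplicate at 25 uM, and hits were titrated singly to a 50 uM maximum. Recombinant protease from E. coli was read by fluorescence 2 h post-dose, and activity loss was fitted against the DMSO baseline.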

Test [11] concerns the target Cytochrome P450 3A4 (Homo sapiens) (UniProt P08684). The experiment in a line: NVS_ADME_hCYP3A4: NovaScreen (NVS) CYP450-related Enzyme Activity (ADME) Assay for human CYP3A4 (AID 2283110). The method in brief: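 Recombinant CYP3A4 from insect cells, fluorescence enzyme read-out, 0.33 h after chemical addition. Acetonitrile = negative control/baseline. Primary HTS: 10 uM in duplicate; actives re-tested in concentration series.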

Test [12] deals with rat CYP2A1, Cyp2a1 (gene 24894) (UniProt P11711). Nature of the test: NVS_ADME_rCYP2A1: NovaScreen (NVS) CYP450-related Enzyme Activity (ADME) Assay for rat CYP2A1 (AID 2283114; active means hit-call score of the fitted dose curve at least 0.9, where 1 is the maximum; inactive means score below 0.9). In short, it runs like this: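 Cell-free fluorescence enzyme-activity read on recombinant rat CYP2A1, taken 0.75 h post-dosing. Compounds were screened in duplicate at 10 uM, then hits tested in concentration series (max 20 uM); inhibition scored relative to acetonitrile baseline.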

The target in test [13] is rat CYP2A2, Cyp2a2 (gene 24895) (UniProt P15149). Nature of the test: NVS_ADME_rCYP2A2: NovaScreen (NVS) CYP450-related Enzyme Activity (ADME) Assay for rat CYP2A2 (AID 2283116). In short, it runs like this: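 Compounds first tested in duplicate at 10 uM, then in singleton concentration series up to 20 uM when over threshold. Activity of the recombinant enzyme read by fluorescence at 0.2 h, normalised to acetonitrile vehicle.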

Test [14] deals with rat CYP2C11, Cyp2c11 (gene 29277) (UniProt P08683). Nature of the test: NVS_ADME_rCYP2C11: NovaScreen (NVS) CYP450-related Enzyme Activity (ADME) Assay for rat CYP2C11 (AID 2283118). In short, it runs like this: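 Screened first at 10 uM in duplicate, hits followed by concentration-response. Recombinant rat enzyme activity monitored by fluorescence 0.33 h post-dosing, normalised to acetonitrile negative control.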

Test [15] concerns the target rat CYP3A2, Cyp3a2 (gene 266682) (UniProt P05183). Nature of the test: NVS_ADME_rCYP3A2: NovaScreen (NVS) CYP450-related Enzyme Activity (ADME) Assay for rat CYP3A2 (AID 2283128). In short, it runs like this: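 Fluorescence readout of extracted rat CYP3A2 activity 0.5 h post-dose, acetonitrile as negative control. Single-point testing in duplicate at 10 uM, followed by concentration series to a 20 uM maximum for actives.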

The target in test [16] is human CYP2B6, CYP2B6 (gene 1555) (UniProt P20813). The experiment in a line: NVS_ADME_hCYP2B6: NovaScreen (NVS) CYP450-related Enzyme Activity (ADME) Assay for human CYP2B6 (AID 2283101). The method in brief:
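Fluorescence-based enzyme activity of recombinant human CYP2B6, measured 1 h post-dose against acetonitrile vehicle baseline. Screened at a single concentration of 10 uM in duplicate before concentration-response follow-up.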

The subject of another test is rat CYP2C6, gene 293989. The experiment in a line: NVS_ADME_rCYP2C6: NovaScreen (NVS) CYP450-related Enzyme Activity (ADME) Assay for rat CYP2C6 (AID 2283120). The method in brief:
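Compounds first tested in duplicate at 10 uM, hits (e.g. 30% inhibition) re-run in singleton dose series to a 20 uM top concentration. Enzyme activity of recombinant rat CYP2C6 measured via fluorescent substrate turnover after 1 h; acetonitrile baseline.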

Test [17] has as its target rat CYP2D2, Cyp2d26 (gene 25053) (UniProt P10634). The experiment in a line: NVS_ADME_rCYP2D2: NovaScreen (NVS) CYP450-related Enzyme Activity (ADME) Assay for rat CYP2D2 (AID 2283124). In short, it runs like this: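 Single-concentration duplicate testing at 10 uM, followed by concentration-response (top 20 uM) for chemicals passing threshold. Enzyme activity of the recombinant rat isoform measured by fluorescence after 0.75 h, acetonitrile as baseline.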

Values joined by “and” are separate entries in the source; they are usually repeats but may differ in a detail not shown here. Equal values may be shown once. Inconclusive results are not listed. Some compounds were tested as several samples or in several runs, with calls that do not always agree. Active and inactive are the calls of the source. How the source made its calls, unless noted: active means hit-call score of the fitted dose curve at least 0.9, where 1 is the maximum; inconclusive means response in the unintended direction; inactive means score below 0.9.

By AC50 is commonly meant the midpoint of the concentration-response curve, whichever way the signal moves.

human CYP2C9, CYP2C9 (gene 1559), sequence (P11712 whole entry, looked up): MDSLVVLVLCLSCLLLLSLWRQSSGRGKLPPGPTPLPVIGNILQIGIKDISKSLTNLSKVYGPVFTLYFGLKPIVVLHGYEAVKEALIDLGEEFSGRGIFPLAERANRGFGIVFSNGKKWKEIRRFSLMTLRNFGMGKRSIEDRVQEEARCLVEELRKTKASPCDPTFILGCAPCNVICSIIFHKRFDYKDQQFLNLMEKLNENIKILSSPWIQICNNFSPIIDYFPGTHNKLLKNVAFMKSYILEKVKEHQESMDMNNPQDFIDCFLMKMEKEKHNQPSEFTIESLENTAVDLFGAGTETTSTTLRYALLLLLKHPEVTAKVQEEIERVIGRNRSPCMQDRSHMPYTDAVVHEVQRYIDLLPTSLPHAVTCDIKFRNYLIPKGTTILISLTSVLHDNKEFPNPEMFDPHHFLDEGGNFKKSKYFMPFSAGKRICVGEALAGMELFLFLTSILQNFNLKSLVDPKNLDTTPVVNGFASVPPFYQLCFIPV
human Beta-secretase (BACE), BACE1 (gene 23621), sequence (P56817 whole entry, looked up): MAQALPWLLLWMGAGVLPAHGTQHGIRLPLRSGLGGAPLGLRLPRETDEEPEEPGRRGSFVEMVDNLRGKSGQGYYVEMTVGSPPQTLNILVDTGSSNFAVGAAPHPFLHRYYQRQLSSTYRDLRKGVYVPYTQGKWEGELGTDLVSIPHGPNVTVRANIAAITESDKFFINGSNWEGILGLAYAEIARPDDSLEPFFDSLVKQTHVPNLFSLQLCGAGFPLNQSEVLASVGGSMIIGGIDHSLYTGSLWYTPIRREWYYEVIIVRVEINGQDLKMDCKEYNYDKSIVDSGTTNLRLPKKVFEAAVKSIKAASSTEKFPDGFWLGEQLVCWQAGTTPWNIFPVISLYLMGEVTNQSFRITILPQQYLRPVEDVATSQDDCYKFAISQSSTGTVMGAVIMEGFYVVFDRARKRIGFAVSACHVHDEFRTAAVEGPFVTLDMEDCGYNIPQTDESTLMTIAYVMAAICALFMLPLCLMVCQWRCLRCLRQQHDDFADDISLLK
rat CYP2A1, Cyp2a1 (gene 24894), sequence (P11711 whole entry, looked up): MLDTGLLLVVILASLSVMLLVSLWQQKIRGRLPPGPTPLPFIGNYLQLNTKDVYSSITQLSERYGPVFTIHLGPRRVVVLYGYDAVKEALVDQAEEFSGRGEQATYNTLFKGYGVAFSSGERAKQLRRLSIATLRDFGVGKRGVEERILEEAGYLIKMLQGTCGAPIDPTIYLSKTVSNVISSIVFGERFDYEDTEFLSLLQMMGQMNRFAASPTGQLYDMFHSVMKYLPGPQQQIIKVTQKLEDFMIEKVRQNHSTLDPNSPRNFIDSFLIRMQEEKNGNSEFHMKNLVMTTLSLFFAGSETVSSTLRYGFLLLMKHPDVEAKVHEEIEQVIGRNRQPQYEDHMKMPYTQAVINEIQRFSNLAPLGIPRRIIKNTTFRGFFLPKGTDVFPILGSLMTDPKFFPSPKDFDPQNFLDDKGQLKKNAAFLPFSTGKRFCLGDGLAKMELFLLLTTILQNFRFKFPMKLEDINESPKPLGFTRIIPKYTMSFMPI
human AKT serine/threonine Kinase 1 (AKT1), AKT1 (gene 207), sequence (P31749 whole entry, looked up): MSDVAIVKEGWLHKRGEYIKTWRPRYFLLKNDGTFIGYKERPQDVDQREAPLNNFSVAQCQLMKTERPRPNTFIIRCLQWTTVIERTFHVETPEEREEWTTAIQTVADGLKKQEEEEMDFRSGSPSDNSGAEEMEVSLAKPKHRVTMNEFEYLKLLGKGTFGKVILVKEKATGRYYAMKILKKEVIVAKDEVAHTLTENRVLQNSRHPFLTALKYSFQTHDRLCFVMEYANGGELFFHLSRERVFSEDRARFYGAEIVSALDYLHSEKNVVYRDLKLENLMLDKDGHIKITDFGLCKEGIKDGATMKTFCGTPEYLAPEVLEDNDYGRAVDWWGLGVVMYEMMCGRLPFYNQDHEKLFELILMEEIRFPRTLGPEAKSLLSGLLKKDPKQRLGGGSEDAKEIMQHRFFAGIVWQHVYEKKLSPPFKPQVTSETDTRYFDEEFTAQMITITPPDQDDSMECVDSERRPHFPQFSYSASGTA
human Caspase 4 (CASP4), CASP4 (gene 837), sequence (P49662 whole entry, looked up): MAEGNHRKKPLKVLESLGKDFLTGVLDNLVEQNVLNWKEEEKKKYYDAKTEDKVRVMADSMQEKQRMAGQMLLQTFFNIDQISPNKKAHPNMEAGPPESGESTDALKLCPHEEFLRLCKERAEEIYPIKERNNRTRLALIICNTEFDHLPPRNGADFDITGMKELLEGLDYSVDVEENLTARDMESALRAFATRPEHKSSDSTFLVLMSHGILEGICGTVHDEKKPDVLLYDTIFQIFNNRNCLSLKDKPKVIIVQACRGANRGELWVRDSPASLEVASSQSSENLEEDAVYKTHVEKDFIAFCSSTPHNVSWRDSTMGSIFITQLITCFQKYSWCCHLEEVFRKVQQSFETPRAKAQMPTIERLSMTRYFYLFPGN
Cytochrome P450 3A4 (Homo sapiens), sequence (P08684 whole entry, looked up): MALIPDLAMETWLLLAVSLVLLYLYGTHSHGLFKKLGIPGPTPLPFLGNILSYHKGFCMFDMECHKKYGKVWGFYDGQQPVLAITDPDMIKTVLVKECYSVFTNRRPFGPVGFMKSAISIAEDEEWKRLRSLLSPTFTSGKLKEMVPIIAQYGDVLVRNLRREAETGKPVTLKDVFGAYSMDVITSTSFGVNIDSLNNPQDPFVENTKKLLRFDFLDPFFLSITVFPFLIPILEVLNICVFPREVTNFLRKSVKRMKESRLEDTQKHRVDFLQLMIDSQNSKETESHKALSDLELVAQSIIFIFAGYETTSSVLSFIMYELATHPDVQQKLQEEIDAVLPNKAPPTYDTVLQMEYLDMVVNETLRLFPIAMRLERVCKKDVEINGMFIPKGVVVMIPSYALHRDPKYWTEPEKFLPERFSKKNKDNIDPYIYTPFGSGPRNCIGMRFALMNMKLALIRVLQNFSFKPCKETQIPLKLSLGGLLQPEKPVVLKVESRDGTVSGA
human CYP1A1, CYP1A1 (gene 1543), sequence (P04798 whole entry, looked up): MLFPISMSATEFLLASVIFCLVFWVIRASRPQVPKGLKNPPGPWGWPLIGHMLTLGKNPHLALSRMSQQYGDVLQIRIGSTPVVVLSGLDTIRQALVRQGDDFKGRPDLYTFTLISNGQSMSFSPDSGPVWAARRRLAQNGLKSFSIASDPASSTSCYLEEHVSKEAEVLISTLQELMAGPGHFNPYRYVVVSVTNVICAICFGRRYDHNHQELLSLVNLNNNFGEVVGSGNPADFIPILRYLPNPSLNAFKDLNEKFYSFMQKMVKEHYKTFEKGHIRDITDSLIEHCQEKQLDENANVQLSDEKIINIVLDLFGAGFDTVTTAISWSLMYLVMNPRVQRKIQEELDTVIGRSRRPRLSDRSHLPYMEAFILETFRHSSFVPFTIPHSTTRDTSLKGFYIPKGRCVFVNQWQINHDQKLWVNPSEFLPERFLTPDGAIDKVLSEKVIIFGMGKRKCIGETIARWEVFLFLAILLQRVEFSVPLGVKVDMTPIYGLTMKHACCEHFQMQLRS
human CYP2B6, CYP2B6 (gene 1555), sequence (P20813 whole entry, looked up): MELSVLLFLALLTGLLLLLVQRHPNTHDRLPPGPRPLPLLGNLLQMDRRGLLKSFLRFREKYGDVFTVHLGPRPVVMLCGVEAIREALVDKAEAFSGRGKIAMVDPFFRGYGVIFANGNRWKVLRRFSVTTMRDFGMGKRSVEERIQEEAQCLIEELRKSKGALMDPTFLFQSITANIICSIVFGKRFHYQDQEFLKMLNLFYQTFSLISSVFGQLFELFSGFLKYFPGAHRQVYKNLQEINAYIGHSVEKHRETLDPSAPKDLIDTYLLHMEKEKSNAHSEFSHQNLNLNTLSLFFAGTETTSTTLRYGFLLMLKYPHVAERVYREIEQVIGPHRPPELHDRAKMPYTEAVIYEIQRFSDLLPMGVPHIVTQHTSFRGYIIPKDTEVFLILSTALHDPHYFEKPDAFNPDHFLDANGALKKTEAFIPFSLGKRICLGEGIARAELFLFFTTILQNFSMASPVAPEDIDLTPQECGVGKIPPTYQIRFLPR
rat CYP2C13, Cyp2c13 (gene 171521), sequence (P20814 whole entry, looked up): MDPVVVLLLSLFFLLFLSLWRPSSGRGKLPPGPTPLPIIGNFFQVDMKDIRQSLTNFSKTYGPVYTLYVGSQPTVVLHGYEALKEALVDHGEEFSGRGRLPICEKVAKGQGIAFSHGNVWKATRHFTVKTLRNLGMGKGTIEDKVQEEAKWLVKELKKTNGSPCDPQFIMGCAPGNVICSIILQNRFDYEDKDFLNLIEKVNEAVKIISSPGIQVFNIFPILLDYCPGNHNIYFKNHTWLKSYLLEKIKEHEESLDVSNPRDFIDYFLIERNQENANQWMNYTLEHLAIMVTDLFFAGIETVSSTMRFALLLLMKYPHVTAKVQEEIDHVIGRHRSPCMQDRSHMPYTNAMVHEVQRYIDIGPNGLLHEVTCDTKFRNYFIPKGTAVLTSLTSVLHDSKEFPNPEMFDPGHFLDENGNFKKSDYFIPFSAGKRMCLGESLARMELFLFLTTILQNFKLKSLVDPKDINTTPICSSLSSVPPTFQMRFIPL
rat CYP2A2, Cyp2a2 (gene 24895), sequence (P15149 whole entry, looked up): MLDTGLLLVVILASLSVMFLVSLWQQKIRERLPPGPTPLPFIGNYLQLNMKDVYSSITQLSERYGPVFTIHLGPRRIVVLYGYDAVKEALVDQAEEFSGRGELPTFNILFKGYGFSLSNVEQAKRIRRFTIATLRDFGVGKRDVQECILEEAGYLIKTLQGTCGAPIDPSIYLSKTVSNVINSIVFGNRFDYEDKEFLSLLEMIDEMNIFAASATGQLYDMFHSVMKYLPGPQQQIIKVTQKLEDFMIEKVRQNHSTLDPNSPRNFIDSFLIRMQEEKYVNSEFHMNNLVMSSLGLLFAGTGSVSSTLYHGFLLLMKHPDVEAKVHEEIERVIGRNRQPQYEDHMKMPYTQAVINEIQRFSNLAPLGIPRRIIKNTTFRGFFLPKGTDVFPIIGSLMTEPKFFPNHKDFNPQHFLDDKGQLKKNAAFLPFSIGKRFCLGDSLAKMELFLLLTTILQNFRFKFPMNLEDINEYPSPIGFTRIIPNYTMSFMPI

With `COc1nc(C)nc(NC(=O)NS(=O)(=O)c2ccccc2OCCCl)n1`, the results for the concentration at half-maximal activity (AC50) in [1] and in [2] were 1070 nM (active) and 17.7 nM (active), respectively. The compound was called inactive in [3].

For `S=C(S)NCCNC(=S)S.[Mn+2].[S-]C([S-])=NCCN=C([S-])[S-].[Zn+2]`, the call (in test [4]; in [2]; in test [6]; with Caspase-3 (Homo sapiens); in [10]) was inactive. Moreover, the concentration at half-maximal activity (AC50) is 1.63 µM (active) and 1.92 µM (active) and 4.37 µM (active) in [5]; 4.22 µM (active) and 4.27 µM (active) in test [7]; 683 nM (active) and 1.49 µM (active) in test [3]; 9110 nM (active) in [8]; 1.64 µM (active) and 1.94 µM (active) in test [9]; 179 nM (active) in test [10].

In the case of `CC(C)(C)[C@@H](O)[C@@H](Cc1ccc(Cl)cc1)n1cncn1`, the half-maximal activity concentration (AC50) in test [5] was 6.81 µM (active); in test [11] it was 2680 nM (active); in test [2] it was 172 nM (active); in test [12] it was 1700 nM (active); in [13] it was 34.8 nM (active); in test [14] it was 2050 nM (active). The AC50 is 370 nM (active) in [6] and 4880 nM (active) in [15].

With `C#CCOC(=O)[C@@H](C)Oc1ccc(Oc2ncc(Cl)cc2F)cc1`, the half-maximal activity concentration (AC50) was 2240 nM (active) in test [4]; 777 nM (active) in [16]; 1500 nM (active) in test [2]; 1100 nM (active) in [14]; 310 nM (active) in the test on rat CYP2C6, gene 293989. Also, the outcome in test [12] was inactive.

With `O=C(c1ccc(O)cc1O)c1ccc(O)cc1O`, the results for the AC50 in [16], in [11] and in test [2] were 6260 nM (active), 5880 nM (active) and 6300 nM (active), respectively. The compound was classed as inactive in [8].

As for `COC(=O)CSc1cc(N=c2sc(=O)n3n2CCCC3)c(F)cc1Cl`, the call in test [4] and in [17] was inactive.

For the compound `CCCCCCC(C)OC(=O)COc1nc(F)c(Cl)c(N)c1Cl` (stereo not drawn), the result in test [5] and in test [13] was inactive. The AC50 in test [11] is 7600 nM (active); in [2], 4620 nM (active); in [8], 3290 nM (active).

On to `CCCCCOC(=O)COc1cc(N2C(=O)C3=C(CCCC3)C2=O)c(F)cc1Cl`, for which the compound was called inactive in [5] and in [12]. Moreover, the concentration at half-maximal activity (AC50) is 4420 nM (active) in [2] and 3500 nM (active) in test [8].
